# PubChem BioAssay AID1053173 (Broad Institute, 2014)
# In all, about 1,500 compounds went through this assay and about 390 (26%) were called active. No rule for the calls is given here. A selection follows. Potency and affinity values are given separately.
# Molecular target: Histone-lysine N-methyltransferase NSD2 (Homo sapiens) (UniProt O96028)
# Assay: blockers of NSD2 H4 peptide methylation – biochemical, AlphaScreen, cherry-picked samples, dose response (AID 1053173);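 also: 0% = neutral control wells and -100% = positive control wells on each plate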
# Conditions: 120 min; series mostly up to 10 µM; activity change, negative = inhibition: at the top concentration
# Sequence of Histone-lysine N-methyltransferase NSD2 (Homo sapiens) (O96028 whole entry, looked up): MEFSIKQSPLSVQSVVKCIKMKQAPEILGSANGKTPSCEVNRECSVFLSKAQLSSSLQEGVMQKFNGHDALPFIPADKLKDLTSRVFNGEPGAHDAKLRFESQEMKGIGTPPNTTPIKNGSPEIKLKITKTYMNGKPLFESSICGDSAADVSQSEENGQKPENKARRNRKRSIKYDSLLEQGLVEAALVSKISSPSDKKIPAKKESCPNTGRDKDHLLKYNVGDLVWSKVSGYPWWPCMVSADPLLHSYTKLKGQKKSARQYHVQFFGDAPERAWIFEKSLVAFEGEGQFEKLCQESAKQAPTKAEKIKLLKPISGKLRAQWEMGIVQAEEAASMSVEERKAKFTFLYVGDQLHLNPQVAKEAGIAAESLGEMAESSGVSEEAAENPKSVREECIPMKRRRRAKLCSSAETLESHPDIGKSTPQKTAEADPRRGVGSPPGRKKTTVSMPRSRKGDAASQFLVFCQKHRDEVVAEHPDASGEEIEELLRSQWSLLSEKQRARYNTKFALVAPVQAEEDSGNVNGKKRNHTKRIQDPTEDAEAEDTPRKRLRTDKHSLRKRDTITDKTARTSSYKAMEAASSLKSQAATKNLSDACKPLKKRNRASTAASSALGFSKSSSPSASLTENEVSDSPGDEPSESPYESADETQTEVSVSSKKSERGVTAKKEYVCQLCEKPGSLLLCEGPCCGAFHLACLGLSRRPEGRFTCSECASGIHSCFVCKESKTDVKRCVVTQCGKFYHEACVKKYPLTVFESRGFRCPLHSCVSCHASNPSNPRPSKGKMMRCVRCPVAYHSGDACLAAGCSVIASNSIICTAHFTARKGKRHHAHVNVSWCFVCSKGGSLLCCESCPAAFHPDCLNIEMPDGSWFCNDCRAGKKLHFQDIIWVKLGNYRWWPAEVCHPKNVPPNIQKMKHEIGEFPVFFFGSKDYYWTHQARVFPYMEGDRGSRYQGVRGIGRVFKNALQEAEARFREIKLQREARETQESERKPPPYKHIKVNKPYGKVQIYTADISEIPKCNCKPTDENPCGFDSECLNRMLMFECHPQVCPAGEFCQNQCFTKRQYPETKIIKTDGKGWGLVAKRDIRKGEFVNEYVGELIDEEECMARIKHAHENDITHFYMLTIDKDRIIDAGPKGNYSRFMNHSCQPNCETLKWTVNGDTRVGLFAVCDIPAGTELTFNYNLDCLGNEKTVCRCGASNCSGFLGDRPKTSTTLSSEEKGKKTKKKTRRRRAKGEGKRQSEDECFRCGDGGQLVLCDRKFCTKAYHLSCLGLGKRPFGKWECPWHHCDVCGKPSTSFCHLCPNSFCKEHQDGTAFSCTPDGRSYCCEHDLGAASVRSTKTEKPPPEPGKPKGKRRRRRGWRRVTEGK
row,Structure (SMILES),"activity change, negative = inhibition"
1,CC(=O)NC1=NN(C(C)=O)C(C)(c2cccc([N+](=O)[O-])c2)S1 (stereo not given),-1.79% (inactive)
2,CCOC(=O)C1(C)CCCN1C(=O)c1cccc(F)c1 (stereo not given),1.47% (inactive)
3,CC1(CC(=O)N/N=C/c2cc([N+](=O)[O-])c(O)cc2O)OCCO1,-0.127% (inactive)
4,Cc1cc(NC(=O)COC(=O)c2cccc(S(=O)(=O)N3CCOCC3)c2)no1,2.01% (inactive)
5,O=C(CNc1ccc(F)cc1)N/N=C/c1c(O)ccc2ccccc12,3% (inactive)
6,O=C(CSc1nc(-c2ccccc2)c(-c2ccccc2)o1)Nc1nnc(-c2ccccc2)s1,-2.84% (inactive)
7,C/C(=N\NC(=O)CSc1nc2ccccc2o1)c1ccc(O)cc1,2.05% (inactive)
8,C=CCn1c(-c2ccc(OC)cc2)nc2nc3ccccc3nc21,-2.2% (inactive)
9,O=c1[nH]c(CN2CCOCC2)nc2cc(Cl)ccc12,0.642% (inactive)
10,CCOc1cc(/C=C/C(=O)OCC(=O)NCCN2C(=O)CSC2=O)ccc1OCC(C)C,2.25% (inactive)
11,Cc1cccc(-n2c3nc(=O)[nH]c(=O)c-3cc3cc([N+](=O)[O-])ccc32)c1,-12% (inactive)
12,Cc1c(NC(=O)CN2C(=O)C(=O)c3ccccc32)c(=O)n(-c2ccccc2)n1C,0.571% (inactive)
13,Cc1c(N=NC2=C(O)CC(C)(C)CC2=O)c(=O)n(-c2ccccc2)n1C,3.54% (inactive)
14,C/C(=C\C(=O)c1cccnc1)Nc1ccc(O)cc1,-3.39% (inactive)
15,COc1ccc(CCNC(=O)CN2C(=O)C(=O)N(C3CCCC3)C2=O)cc1OC,2.65% (inactive)
16,CN(C)Cc1csc(NC(=O)Nc2cccc(Cl)c2)n1,-0.974% (inactive)
17,Cn1c(N2CCCC2)nc2c1c(=O)n(Cc1ccc(Cl)cc1)c(=O)n2C,-0.716% (inactive)
18,COCCN(C(=O)CCC(=O)Nc1cc(C)on1)C(C(=O)NC(C)(C)C)c1ccccc1Cl (stereo not given),-3.87% (inactive)
19,COc1ccc(Cc2ccccc2C(=O)O)cc1,8.87% (inactive)
20,COc1ccc(C(C[N+](=O)[O-])c2c(C)[nH]n(-c3ccccc3)c2=O)cc1 (stereo not given),-10.7% (inactive)
21,O=C(NNS(=O)(=O)c1ccc(F)cc1F)c1csc(-c2cccnc2)n1,-7.29% (inactive)
22,O=C(CCc1ccccc1)NCCCN1CCOCC1,5.13% (inactive)
23,Cc1nn2c3ccccc3n(CCN3CCCCC3)c2nc1=O,-2.99% (inactive)
24,O=C(COc1ccccc1O)NCCN1CCOCC1,10.2% (inactive)
25,O=C(NCCN1CCCCC1)/C(=C/c1ccco1)NC(=O)c1ccccc1,-0.137% (inactive)
26,O=C(NCCCN1CCCC1=O)Nc1ccc(Cl)cc1Cl,0.099% (inactive)
27,O=C(O)Cc1sc(NC2CCCCC2)nc1-c1ccc(Cl)cc1,-7.89% (inactive)
28,Cn1c(=O)c2c(nc(CN3CCC(C(N)=O)CC3)n2Cc2ccccc2Cl)n(C)c1=O,0.375% (inactive)

row,Structure (SMILES),"activity change, negative = inhibition"
1,Cc1ccc(-n2c(C)c(C)c3c(N)ncnc32)cc1,-6.2% (inactive)
2,CC(=O)c1ccc(-n2c(-c3cc(-c4ccco4)[nH]n3)n[nH]c2=S)cc1,-6.71% (inactive)
3,Cc1cc(=O)[nH]c(COc2ccccc2)n1,-1.09% (inactive)
4,COC(=O)COc1ccc(S(=O)(=O)NCC2CCCO2)cc1Cl (stereo not given),1.32% (inactive)
5,Cc1ccc(Nc2nc(-c3ccc(O)c(O)c3)cs2)nc1,-17.4% (inactive)
6,CCOC(=O)c1sc(NC(=O)COc2ccc3c(c2)OCO3)nc1C,5.82% (inactive)
7,COc1ccccc1OCCOc1ccc(/C=C2\C(=N)N3N=C(S(C)(=O)=O)SC3=NC2=O)cc1,-8.8% (inactive)
8,O=C(C=Cc1ccccc1)c1cc(Br)ccc1O,-0.786% (inactive)
9,Cc1sc2ncnc(SCC(=O)Nc3ccc(CN4CCCC4)cc3)c2c1C,-4.45% (inactive)
10,Nc1nc(O)c(Sc2ccccc2[N+](=O)[O-])c(=O)[nH]1,-5.06% (inactive)
11,Cc1c(-c2ccc(/C=N/NC(=O)C(=O)Nc3ccccc3F)o2)cccc1[N+](=O)[O-],-1.12% (inactive)
12,Nn1cnnc1N/N=C/c1ccc(Cl)c([N+](=O)[O-])c1,-9.15% (inactive)
13,CC1CCC2C(C1)c1sc(=O)[nH]c1SC2(C)C (stereo not given),1.19% (inactive)
14,COc1ccc(-n2ncc3c(NCCCn4ccnc4)ncnc32)cc1,4.21% (inactive)
15,N#Cc1ccccc1OCC(=O)OCC(=O)N1CCN(C(=O)c2ccco2)CC1,-0.885% (inactive)
16,CCCC(=O)Nc1cc(C)cn(Cc2c(F)cccc2Cl)c1=O,-4.87% (inactive)
17,COc1ccc(-n2nnnc2SCC(=O)c2ccc3c(c2)OCCO3)cc1,-1.12% (inactive)
18,COc1ccc(OCC(=O)NNc2c3ccccc3nc3ccccc23)cc1,2.29% (inactive)
19,CCOC(=O)N1CCN(C(=S)NCCOC)CC1,-0.483% (inactive)
20,O=C(CC1(O)C(=O)Nc2cc(Cl)cc(Cl)c21)c1ccncc1 (stereo not given),-2.95% (inactive)
21,CC1CCCN(S(=O)(=O)c2ccc(NC(=O)CN3CCN(C)CC3)cc2)C1 (stereo not given),0.323% (inactive)
22,NS(=O)(=O)c1ccc(S(=O)(=O)N2CCN(C3CCCC3)CC2)cc1,-3.4% (inactive)
23,Cc1ccc(C(=O)C2CCN(S(=O)(=O)c3ccc(C(=O)O)cc3)CC2)cc1,-3.03% (inactive)
24,O=C(NCc1ccc(Cl)cc1)c1ccc(S(=O)(=O)N2CCCCC2)cc1,-0.074% (inactive)
25,Cc1cccc(NC(=S)N2CCN(c3ccccc3F)CC2)c1C,-0.373% (inactive)
26,CC(C)c1ccc(S(=O)(=O)N2CCN(CC(=O)Nc3ccc(Cl)cc3F)CC2)cc1,4.54% (inactive)
27,O=C(c1ccc(S(=O)(=O)N2CCOCC2)cc1)N(c1cccc(Cl)c1)C1C=CS(=O)(=O)C1 (stereo not given),-0.178% (inactive)
